Reference: PubChem BioAssay (EPA / NIEHS)
Inconclusive results are not listed. Active and inactive are the calls of the source. How the source made its calls, unless noted: active means hit-call score of the fitted dose curve at least 0.9, where 1 is the maximum; inconclusive means response in the unintended direction; inactive means score below 0.9.

Assays:
[1] = TOX21_p53_BLA_p2_viability: Viability Assessment in the Tox21 HCT-116 p53 Agonism Beta-lactamase Assay, Phase 2 (AID 2283591);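 further: compound exposure lasted 16 h at 37 °C; actives lower the ATP signal meaning cytotoxicity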
Outline: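 HCT-116 p53-bla cells (4000/well) rested 5 h at 37C, then received compounds in DMSO (217-fold dilution) for 16 h at 37C, 5% CO2. After the CCF4 read, CellTiter-Glo was added; ATP luminescence was read after 30 min at room temperature.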

[2] = target: Cellular tumor antigen p53 (Homo sapiens) (UniProt P04637); test: TOX21_p53_BLA_p2_ratio: Tox21 HCT-116 p53 Agonism Beta-lactamase Assay, Ratio, Phase 2 (AID 2283592)
Cellular tumor antigen p53 (Homo sapiens), sequence (P04637 whole entry, looked up): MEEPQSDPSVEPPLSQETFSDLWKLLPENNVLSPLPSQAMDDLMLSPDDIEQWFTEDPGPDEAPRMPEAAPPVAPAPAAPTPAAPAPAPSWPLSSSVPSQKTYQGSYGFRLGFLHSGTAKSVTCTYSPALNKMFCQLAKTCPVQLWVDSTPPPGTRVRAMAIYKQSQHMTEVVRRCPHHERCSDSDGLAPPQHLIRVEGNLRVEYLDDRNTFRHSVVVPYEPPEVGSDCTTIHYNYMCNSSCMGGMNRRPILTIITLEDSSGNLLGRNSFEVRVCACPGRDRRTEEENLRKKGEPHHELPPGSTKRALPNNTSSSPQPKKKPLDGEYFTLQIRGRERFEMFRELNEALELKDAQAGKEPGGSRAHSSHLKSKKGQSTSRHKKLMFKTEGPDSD
Outline: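 HCT116 cells carrying a p53-responsive beta-lactamase reporter were plated, incubated 5 h at 37C, then dosed with compounds in DMSO (217-fold dilution) for 16 h. CCF4-AM substrate was added for 2 h at room temperature; the 460/530 nm emission ratio gave gain-of-signal activity relative to DMSO.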

[3] = TOX21_p53_BLA_p3_viability: Viability Assessment in the Tox21 HCT-116 p53 Agonism Beta-lactamase Assay, Phase 3 (AID 2283593);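 further: cells exposed to compound for 16 h before reading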
Outline: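 HCT-116 cells (4000/well) rested 5 h at 37C, then got DMSO compounds by pin tool (217-fold dilution) for 16 h at 37C, 5% CO2. After the bla read, CellTiter-Glo was added and luminescence read at 30 min, room temperature.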

[4] = TOX21_p53_BLA_p4_viability: Viability Assessment in the Tox21 HCT-116 p53 Agonism Beta-lactamase Assay, Phase 4 (AID 2283597);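 further: hits lower the luminescence signal meaning cytotoxicity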
Outline: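 HCT116 p53-bla cells (4000/well) rested 5 h at 37C, then received compounds in DMSO (217-fold dilution) for 16 h at 37C, 5% CO2. CellTiter-Glo was added after the CCF4-AM read, and luminescence was read after 30 min at room temperature.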

[5] = TOX21_p53_BLA_p5_viability: Viability Assessment in the Tox21 HCT-116 p53 Agonism Beta-lactamase Assay, Phase 5 (AID 2283600)
Outline: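 Cells were plated at 4000/well, rested 5 h at 37C, then given compounds in DMSO (217-fold dilution) for 16 h at 37C, 5% CO2. Following the CCF4-AM beta-lactamase read, CellTiter-Glo was added and luminescence was read after 30 min at room temperature.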

[6] = target: PGR (gene 5241) (UniProt P06401); test: TOX21_PR_BLA_Followup_Agonist_ratio: Tox21 HEK293 Progesterone Receptor (PR) Agonism Beta-lactamase Follow-Up Assay, Ratio (AID 2283933)
PGR (gene 5241), sequence (P06401 whole entry, looked up): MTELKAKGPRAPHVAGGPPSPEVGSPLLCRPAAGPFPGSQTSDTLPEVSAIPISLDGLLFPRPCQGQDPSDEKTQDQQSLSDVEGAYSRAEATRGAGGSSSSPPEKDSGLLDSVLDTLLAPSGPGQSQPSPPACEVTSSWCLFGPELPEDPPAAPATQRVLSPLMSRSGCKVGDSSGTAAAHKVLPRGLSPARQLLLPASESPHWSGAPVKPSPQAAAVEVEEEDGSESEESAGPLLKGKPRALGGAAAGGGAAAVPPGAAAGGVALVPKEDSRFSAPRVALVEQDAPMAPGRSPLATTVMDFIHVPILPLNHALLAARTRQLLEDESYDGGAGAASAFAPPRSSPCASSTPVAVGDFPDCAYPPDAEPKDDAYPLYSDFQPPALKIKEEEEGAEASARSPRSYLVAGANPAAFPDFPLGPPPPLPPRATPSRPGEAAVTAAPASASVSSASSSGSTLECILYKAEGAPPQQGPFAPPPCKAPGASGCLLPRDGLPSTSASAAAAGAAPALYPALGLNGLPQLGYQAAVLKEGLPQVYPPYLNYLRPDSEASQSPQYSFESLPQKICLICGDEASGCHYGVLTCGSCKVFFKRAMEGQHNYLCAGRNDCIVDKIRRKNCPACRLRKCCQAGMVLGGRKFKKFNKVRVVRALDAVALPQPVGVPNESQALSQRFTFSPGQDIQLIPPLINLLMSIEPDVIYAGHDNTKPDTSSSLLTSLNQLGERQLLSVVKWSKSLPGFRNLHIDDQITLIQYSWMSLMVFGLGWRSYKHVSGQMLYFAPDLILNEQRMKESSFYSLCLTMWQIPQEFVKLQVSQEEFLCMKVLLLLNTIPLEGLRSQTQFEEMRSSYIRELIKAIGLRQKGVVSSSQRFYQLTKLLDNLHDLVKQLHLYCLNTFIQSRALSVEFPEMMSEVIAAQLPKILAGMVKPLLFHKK
Outline: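 PR-UAS-bla HEK293T cells in medium with 2% charcoal-stripped FBS were dosed after 6 h plating and incubated 16 h at 37C. LiveBLAzer FRET substrate was added for 2 h at room temperature. Cleaved/uncleaved substrate ratio fitted against DMSO; CellTiter-Glo viability run in the same wells.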

[7] = target: PGR (gene 5241) (UniProt P06401); test: TOX21_PR_BLA_Followup_Antagonist_ratio: Tox21 HEK293 Progesterone Receptor (PR) Antagonism Beta-lactamase Follow-Up Assay, Ratio (AID 2283934)
Outline: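 PR-UAS-bla HEK293T cells, 3,000/well in 2% charcoal-stripped FBS, given compound plus 1nM R5020 agonist for 16 hr at 37C. Beta-lactamase FRET substrate 2 hours, ratio cleaved/uncleaved fluorescence; viability by CellTiter-Glo in same wells.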

[8] = TOX21_PR_BLA_Followup_Agonist_viability: Viability Assessment in the Tox21 HEK293 Progesterone Receptor (PR) Agonism Beta-lactamase Follow-Up Assay (AID 2283935);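 further: signal loss means lower viability so actives are cytotoxic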
Outline: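 PR-UAS-bla HEK293T cells in 2% charcoal-stripped FBS medium, plated 6 hr before compound addition, exposed 16 hr at 37C. Viability read by CellTiter-Glo ATP luminescence after 30 min at room temperature, in the same wells as the beta-lactamase readout.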

[9] = TOX21_PR_BLA_Followup_Antagonist_viability: Viability Assessment in the Tox21 HEK293 Progesterone Receptor (PR) Antagonism Beta-lactamase Follow-Up Assay (AID 2283936);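 further: hits lower the luminescence signal meaning cytotoxicity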
Outline: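 PR-UAS-bla HEK293T cells (3,000/well, 2% charcoal-stripped FBS) given compound plus R5020 agonist, 16 h at 37C. CellTiter-Glo added after bla read, 30 min at room temperature; luminescence loss indicates cytotoxicity.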

[10] = target: PGR (gene 5241) (UniProt P06401); test: TOX21_PR_LUC_Followup_Agonist: Tox21 HEK293 Progesterone Receptor (PR) Agonism Luciferase Follow-Up Assay (AID 2283937; active means hit-call score of the fitted dose curve at least 0.9, where 1 is the maximum; inactive means score below 0.9)
Outline: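 HEK293-PR-A-luc cells, conditioned 5 days in 10% charcoal-stripped FBS medium, seeded 3,000/well for 5 h, then compound-treated 16 h at 37C. ONE-Glo luminescence read after 30 min at room temperature; gain of signal versus DMSO.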

[11] = target: PGR (gene 5241) (UniProt P06401); test: TOX21_PR_LUC_Followup_Antagonist: Tox21 HEK293 Progesterone Receptor (PR) Antagonism Luciferase Follow-Up Assay (AID 2283938);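 further: curve fitted upward as signal gain over DMSO baseline despite antagonist label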
Outline: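 HEK293-PR-A-luc cells were precultured 5 days in medium with 10% charcoal-stripped FBS, seeded 3,000/well, then exposed to compounds in DMSO for 16 h at 37C. Luciferase was read by ONE-Glo luminescence after 30 min at room temperature.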

[12] = TOX21_PR_LUC_Followup_Agonist_viability: Viability Assessment in the Tox21 HEK293 Progesterone Receptor (PR) Agonism Luciferase Follow-Up Assay (AID 2283941);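 further: loss of signal means cytotoxicity so actives lower viability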
Outline: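 HEK293-PR-A-luc cells, kept in 10% charcoal-stripped FBS medium, were treated with compounds for 16 h at 37C. Viability read as cellular ATP by luciferase-coupled luminescence; loss of signal indicates cytotoxicity.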

[13] = target: Cellular tumor antigen p53 (Homo sapiens) (UniProt P04637); test: TOX21_p53_BLA_p5_ratio: Tox21 HCT-116 p53 Agonism Beta-lactamase Assay, Ratio, Phase 5 (AID 2283599)
Outline: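 HCT-116 cells carrying a p53-inducible beta-lactamase reporter were seeded at 4000 cells/well and dosed after 5 h with compound in DMSO (217-fold dilution). After 16 h at 37C, CCF4-AM substrate was added for 2 h, and the 460/530 nm emission ratio was scored as gain-of-signal versus DMSO.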

[14] = target: Cellular tumor antigen p53 (Homo sapiens) (UniProt P04637); test: TOX21_p53_BLA_p4_ratio: Tox21 HCT-116 p53 Agonism Beta-lactamase Assay, Ratio, Phase 4 (AID 2283601)
Outline: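 HCT116 cells carrying an inducible beta-lactamase reporter were plated at 4000 cells/well, rested 5 h, then exposed to compounds in DMSO (217-fold dilution) for 16 h at 37C. CCF4-AM substrate was loaded 2 h at room temperature; 460/530 nm emission ratio scored gain-of-signal versus DMSO.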

[15] = target: Cellular tumor antigen p53 (Homo sapiens) (UniProt P04637); test: TOX21_p53_BLA_p3_ratio: Tox21 HCT-116 p53 Agonism Beta-lactamase Assay, Ratio, Phase 3 (AID 2283596)
Outline: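 HCT116 p53-bla cells (4000/well) given compound in DMSO (217-fold dilution) after 5 h, incubated 16 h at 37C. CCF4-AM substrate 2 h at room temperature; 460/530 nm emission ratio, gain fitted against DMSO.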

Measured: AC50

COc1ccc2c(c1OC)CN1CCc3cc4c(cc3C1C2)OCO4 (stereo not given)
active: [7] 5.55 µM | [11] 11.5 µM
not listed: [13] | [14] | [15]
inactive: all other assays above

COc1cc(C[C@@H](C)N)c(OC)cc1Br
inactive: [1] | [2] | [3] | [4] | [5]

CCC(=O)O[C@](Cc1ccccc1)(c1ccccc1)[C@H](C)CN(C)C
inactive: [1] | [2] | [3] | [4] | [13] | [14]

CC(Cl)CCl (stereo not given)
inactive: [1] | [2] | [15] | [4] | [13] | [5] | [14]

CCC/C=C/C=C/C(=O)O[C@H]1/C(=C/C(=O)OC)C[C@H]2C[C@H]([C@@H](C)O)OC(=O)C[C@H](O)C[C@@H]3C[C@H](OC(C)=O)C(C)(C)[C@](O)(C[C@@H]4C/C(=C/C(=O)OC)C[C@H](/C=C/C(C)(C)[C@]1(O)O2)O4)O3
inactive: [1] | [2] | [15] | [4] | [13] | [14]

CN(C)c1ccc(N(C)C)cc1
inactive: [1] | [2] | [15] | [4] | [13] | [14]

CN1CCc2cc(Cl)c(O)cc2[C@H]2c3ccccc3CC[C@@H]21
inactive: [1] | [2] | [15] | [13] | [5]

CCOP(=S)(OCC)SC(CCl)N1C(=O)c2ccccc2C1=O (stereo not given)
inactive: [1] | [2] | [15] | [4] | [13] | [5] | [14]

C=CCOCC1CO1 (stereo not given)
inactive: [1] | [2] | [15] | [4] | [13]

O=C1CCCCC1CN1CCCCC1 (stereo not given)
inactive: [1] | [2] | [15] | [4] | [14]

CN1[C@@H]2CC[C@H]1CC(O)C2 (stereo not given in full)
inactive: [1] | [2] | [15] | [4] | [13] | [5] | [14]

Cc1nnc2n1-c1sc(Br)cc1C(c1ccccc1Cl)=NC2
inactive: [1] | [2] | [15] | [4] | [13] | [5]

CN1CCN=C(c2ccccc2)c2cc(Cl)ccc21
active: [2] 0.000141 µM | [13] 0.000104 µM | [5] 0.000386 µM | [14] 2.67e-05 µM
inactive: [1] | [15] | [4]

Oc1ccc(C(=C(Cl)Cl)c2ccc(O)cc2)cc1
inactive: [1] | [15] | [13] | [5]
active: [2] 41.2 µM | [4] 77.7 µM | [14] 72.4 µM

C=CCN(C1=NCCN1)c1c(Cl)cccc1Cl
inactive: [1] | [2] | [15] | [13]
